Among all 13,000 compounds or so, about 3,200 (25%) showed an effect of 50% or more. The list shows a part of the results.
test system: P. falciparum stage V gametocytes; set-up: BacTiter-Glo ATP luminescence viability of purified stage V gametocytes in 384-well plates, per cent inhibition versus DMSO; details: 48 h, 5 µM; inhibitor

`Cc1cccc(-n2c(Nc3ccc(C)c(Cl)c3)nc3ccc(S(=O)(=O)NC(C)C(C)C)cc32)c1` (stereo not drawn) [TCMDC-136234] was tested. Which “% Inhibition” value did it give?
Its value is -15.02%.

With `COCC(=O)N(Cc1ccccc1-c1cccc(CNCc2ccc3c(c2)OCO3)c1)C1CCN(Cc2ccccc2)CC1` [TCMDC-140535] as the molecule, how does the “% Inhibition” value read?
The value was 7.259%.

How did the “% Inhibition” value turn out when `CCCc1ccc(C(=O)N2C(c3nccs3)C(C(N)=O)CC2(CC(C)C)C(=O)O)cc1` (stereo not drawn) [TCMDC-138717] was run?
The value was -10.33%.

For `NC(N)=NN=Cc1cc2ccccc2c2ccccc12` [TCMDC-137671], which “% Inhibition” value is on record?
The value was 48.28%.

For `Nc1ncc(-c2cccc(CCN3CCOCC3)c2)cc1-c1nc2ccc(Br)cc2[nH]1` [TCMDC-133135], which “% Inhibition” value is on record?
The value was 15.3%.

With `O=C(CC(c1ccccc1)c1ccccc1O)N1CCOCC1` (stereo not drawn) [TCMDC-125747] as the molecule, how does the “% Inhibition” value read?
Its value is -30.1%.

With `CN1CCN(c2ccnc3ccc(NC(=O)Nc4ccc(-c5ccncc5)c5ccccc45)cc23)CC1` [TCMDC-139251] as the molecule, how does the “% Inhibition” value read?
The value was -4.793%.

How did the “% Inhibition” value turn out when `COc1cc(Cc2cnc(N)nc2N)cc(OCCCCC2SC(=O)NC2=O)c1OC` (stereo not drawn) [TCMDC-137185] was run?
Its value is -7.728%.

With `Cc1noc(C)c1-c1ccc2c(Nc3ccc(C#N)cc3)c(C(N)=O)cnc2c1` [TCMDC-136029] as the molecule, how does the “% Inhibition” value read?
The value was 27.78%.

`Cc1ccc(NC(=O)c2ccc3ncccc3c2)cc1OC1CCN(CCC(C)C)C1` (stereo not drawn) [TCMDC-133980] was tested. Which “% Inhibition” value did it give?
Its value is 9.414%.

How did the “% Inhibition” value turn out when `CC(C)CNCc1cccc(-c2ccc(CN(CCCN3CCN(C)CC3)C(=O)/C=C/c3ccccc3)cc2)c1` [TCMDC-140545] was run?
Its value is 109.3%.

With `Cc1cc(Cl)c(S(=O)(=O)NC(C)(C)C)cc1OCC(=O)NC1CCCCC1` [TCMDC-124352] as the molecule, how does the “% Inhibition” value read?
Its value is -13.59%.

`O=C(/C=C/c1ccc(Cl)cc1)NCCCCCN1CCCN(C(=O)Nc2cccc(Cl)c2)CC1` [TCMDC-136102] was tested. Which “% Inhibition” value did it give?
The value was -54.14%.

Which “% Inhibition” value does the source give for `O=C(O)C(F)(F)F.c1ccc2[nH]c(-c3ccc(-c4ccc(CN5CCN(c6ccncc6)CC5)cc4)cc3)nc2c1` [TCMDC-133830] here?
The value was 15.5%.

`CCn1c2ccccc2c2cc(Cc3cnc(N)nc3N)ccc21` [TCMDC-131929] was tested. Which “% Inhibition” value did it give?
The value was 0.5194%.

For `COc1ccc(-c2nnc(Sc3ccc(C#N)c([N+](=O)[O-])c3)n2CCC(C)C)cc1` [TCMDC-135601], which “% Inhibition” value is on record?
Its value is 7.84%.

For `CCCCSc1c(CNCCCCCCNCc2ccc3ccccc3c2SCCCC)ccc2ccccc12` [TCMDC-137825], which “% Inhibition” value is on record?
The value was 112.9%.

For `Cc1ccc(CNC(=O)c2cc3c(=O)n4ccccc4nc3n(CCCN3CCOCC3)c2=N)cc1` [TCMDC-125409], which “% Inhibition” value is on record?
The value was 26.53%.

Reference: PMC4552634, “A New Set of Chemical Starting Points with Plasmodium falciparum Transmission-Blocking Potential for Antimalarial Drug Discovery” (PLoS ONE, 2015)
